Laboratory results reported in PubChem BioAssay (NCI).
Compounds without any hit were thinned out: in the full panel of roughly 79,000, 15% have a hit. The source made the active and inactive calls. Rule as the data show it: active = growth inhibition above about 70%; inactive = the rest.

Tests used:
[1] = NCI Yeast Anticancer Drug Screen. Data for the rad52 strain (AID 147);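 also: 0% = growth of vehicle-treated control cultures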; conditions: S. cerevisiae rad52 mutant growth inhibition, hits give high values
Outline: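 Genetically altered yeast (DNA damage repair defect) treated with compound; inhibition calculated relative to vehicle.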

[2] = NCI Yeast Anticancer Drug Screen. Data for the wt1 strain (AID 149);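 also: 0% = growth of vehicle-treated wt1 cultures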; conditions: S. cerevisiae wt1 strain (SPY 50644) growth inhibition, hits give high values
Outline: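 wt1 strain grown with compound or vehicle; inhibition taken from the growth difference.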

[3] = NCI Yeast Anticancer Drug Screen. Data for the rad50EPP+ strain (AID 151);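 also: 0% = growth of vehicle-treated control cultures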; conditions: S. cerevisiae rad50 mutant strain, hits give high values
Outline: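 Strain rad50EPP+; compound exposure; % growth inhibition vs vehicle.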

[4] = NCI Yeast Anticancer Drug Screen. Data for the mgt1 strain (AID 153); conditions: S. cerevisiae mgt1 mutant growth inhibition, hits give high values
Outline: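 Read-out: yeast growth inhibition vs vehicle control. Strain mgt1, drawn from a panel altered in DNA damage repair or cell cycle control.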

[5] = NCI Yeast Anticancer Drug Screen. Data for the mec2-1 strain (AID 157); conditions: S. cerevisiae mec2-1 strain, hits give high values
Outline: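 Cells of the genetically defined mec2-1 yeast strain are incubated with test compound. Inhibition of growth is calculated against vehicle-treated controls.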

[6] = NCI Yeast Anticancer Drug Screen. Data for the rad14 strain (AID 159);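 also: 0% = growth of vehicle-treated control cultures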; conditions: S. cerevisiae rad14 strain growth inhibition, hits give high values
Outline: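 DNA repair-defective yeast, compound-exposed; % growth inhibition derived by comparison with vehicle-treated controls.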

[7] = NCI Yeast Anticancer Drug Screen. Data for the sgs1 mgt1 strain (AID 161);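 also: 0% = growth of cultures given vehicle only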; conditions: S. cerevisiae sgs1 mgt1 strain, hits give high values
Outline: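 Inhibition of yeast growth, normalised to vehicle-treated controls, is reported for a strain bearing genetic alterations in DNA damage repair.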

[8] = NCI Yeast Anticancer Drug Screen. Data for the CLN2oe strain (AID 163);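 also: 0% = growth of vehicle-only control cultures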; conditions: S. cerevisiae CLN2oe strain, hits give high values
Outline: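 Strain altered in cell-cycle control, incubated with compound; growth compared to solvent-treated controls.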

[9] = NCI Yeast Anticancer Drug Screen. Data for the cln2 rad14 strain (AID 165);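 also: 0% = growth equal to vehicle treated cultures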; conditions: S. cerevisiae cln2 rad14 strain, hits give high values
Outline: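 The screen exposed genetically defined yeast (cln2 rad14) to test compounds and scored growth inhibition relative to vehicle-treated controls.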

[10] = NCI Yeast Anticancer Drug Screen. Data for the bub3 strain (AID 167); conditions: S. cerevisiae bub3 mutant strain, hits give high values
Outline: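 In this screen, a yeast mutant lacking normal mitotic checkpoint function is challenged with compound. Relative growth versus vehicle gives the inhibition value.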

[11] = NCI Yeast Anticancer Drug Screen. Data for the wt2 strain (AID 169);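 also: 0% = growth of vehicle-treated yeast cultures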; conditions: S. cerevisiae wt2 strain growth inhibition, hits give high values
Outline: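 Steps: yeast strain treated with compound; growth recorded; inhibition calculated relative to cultures given vehicle alone.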

[12] = NCI Yeast Anticancer Drug Screen. Data for the mlh1 strain (AID 171);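 also: 0% = growth of vehicle-treated control cultures of the same strain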; conditions: S. cerevisiae mlh1 strain growth inhibition, hits give high values
Outline: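 Yeast screen: mutant strain plus compound, growth scored against vehicle control wells.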

[13] = NCI Yeast Anticancer Drug Screen. Data for the sgs1 strain (AID 173);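 also: 0% = growth of vehicle-only control cultures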; conditions: S. cerevisiae sgs1 mutant, hits give high values
Outline: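 Inhibition of yeast growth served as the measure. The mutant strain was treated with each compound, and growth was normalised to cultures receiving vehicle alone.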

[14] = NCI Yeast Anticancer Drug Screen. Data for the mlh1 rad18 strain (AID 175); conditions: S. cerevisiae mlh1 rad18 strain growth inhibition, hits give high values
Outline: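 Compound-treated yeast growth, normalised to vehicle controls. Strain bears defined DNA repair mutations.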

[15] = NCI Yeast Anticancer Drug Screen. Data for the rad18 strain (AID 177); conditions: S. cerevisiae rad18 mutant growth inhibition, hits give high values
Outline: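 Inhibition values reflect reduced yeast growth compared with vehicle-treated controls, using a strain engineered with a DNA damage repair defect.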

[16] = NCI Yeast Anticancer Drug Screen. Data for the rad50 strain (AID 155);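 also: 0% = growth of vehicle-only cultures of the same strain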; conditions: S. cerevisiae rad50 strain growth inhibition, hits give high values
Outline: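 DNA repair mutant yeast, compound exposure, growth read-out; inhibition is taken relative to vehicle.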

[17] = at 5.0 µM (retest, dose inferred, filed as 0.5)
[18] = at 50.0 µM (retest, dose inferred, filed as 5.0)

Measured: growth inhibition

CCCCCCCCCCCCCCN
inactive: [1]; at 1.2 µM 8% | [1]; at 3.7 µM 1% | [1]; at 11.0 µM -3% | [1]; at 33.0 µM 23% | [2]; at 1.2 µM 4% | [2]; at 3.7 µM -5% | [2]; at 11.0 µM -1% | [2]; at 33.0 µM 6% | [3]; at 1.2 µM -9% | [3]; at 3.7 µM 18% | [3]; at 11.0 µM 32% | [3]; at 33.0 µM 64% | [4]; at 1.2 µM -2% | [4]; at 3.7 µM 1% | [4]; at 11.0 µM -5% | [4]; at 33.0 µM 52% | [5]; at 1.2 µM -10% | [5]; at 3.7 µM -5% | [5]; at 11.0 µM -9% | [5]; at 33.0 µM 38% | [6]; at 1.2 µM 20% | [6]; at 3.7 µM 20% | [6]; at 11.0 µM 14% | [6]; at 33.0 µM 15% | [7]; [17] -20% | [8]; at 1.2 µM 6% | [8]; at 3.7 µM 6% | [8]; at 11.0 µM -14% | [8]; at 33.0 µM 37% | [9]; [17] 24% | [10]; at 1.2 µM 25% | [10]; at 3.7 µM 7% | [10]; [17] 31% | [10]; at 11.0 µM 21% | [10]; at 33.0 µM 58% | [11]; at 1.2 µM 3% | [11]; at 3.7 µM -1% | [11]; at 11.0 µM 4% | [11]; at 33.0 µM 27% | [12]; at 1.2 µM -3% | [12]; at 3.7 µM 8% | [12]; at 11.0 µM 2% | [12]; at 33.0 µM 16% | [13]; at 1.2 µM 10% | [13]; at 3.7 µM 16% | [13]; at 11.0 µM 19% | [13]; at 33.0 µM 65% | [15]; at 1.2 µM -3% | [15]; at 3.7 µM 4% | [15]; at 11.0 µM 5% | [15]; at 33.0 µM 24%
active: [1]; at 100.0 µM 98% | [2]; at 100.0 µM 98% | [3]; at 100.0 µM 97% | [4]; at 100.0 µM 99% | [5]; [17] 100% | [5]; [18] 96% | [5]; at 50.0 µM 92.1% | [5]; at 100.0 µM 99% | [6]; at 100.0 µM 99% | [7]; [18] 99% | [7]; at 50.0 µM 90.8% | [8]; at 100.0 µM 98% | [9]; [18] 99% | [9]; at 50.0 µM 88.2% | [10]; [18] 99% | [10]; at 50.0 µM 90.7% | [10]; at 100.0 µM 98% | [11]; at 100.0 µM 99% | [12]; at 100.0 µM 98% | [13]; at 100.0 µM 98% | [14]; [17] 100% | [14]; [18] 97% | [14]; at 50.0 µM 91.2% | [15]; at 100.0 µM 98%

C[N+](C)([O-])CCCNc1c2ccccc2nc2cccc([N+](=O)[O-])c12
inactive: [1]; at 1.2 µM 54% | [2]; at 1.2 µM -3% | [2]; at 3.7 µM 7% | [2]; at 11.0 µM 24% | [3]; at 1.2 µM 28% | [3]; at 3.7 µM 44% | [4]; at 1.2 µM -5% | [4]; at 3.7 µM -10% | [4]; at 11.0 µM 7% | [16]; at 1.2 µM 31% | [16]; at 3.7 µM 68% | [16]; [17] 63% | [5]; at 1.2 µM 3% | [5]; at 3.7 µM 54% | [5]; [17] 54% | [7]; [17] 41% | [8]; at 1.2 µM -2% | [8]; at 3.7 µM -1% | [8]; at 11.0 µM 33% | [10]; at 1.2 µM -25% | [10]; at 3.7 µM -14% | [10]; [17] 6% | [10]; at 11.0 µM 15% | [10]; at 50.0 µM 52.6% | [12]; at 1.2 µM 14% | [12]; at 3.7 µM 22% | [12]; at 11.0 µM 44%
active: [1]; at 3.7 µM 86% | [1]; at 11.0 µM 94% | [1]; at 33.0 µM 96% | [1]; at 100.0 µM 96% | [2]; at 33.0 µM 80% | [2]; at 100.0 µM 94% | [3]; at 11.0 µM 79% | [3]; at 33.0 µM 94% | [3]; at 100.0 µM 95% | [4]; at 33.0 µM 70% | [4]; at 100.0 µM 93% | [16]; at 11.0 µM 91% | [16]; at 33.0 µM 94% | [16]; [18] 89% | [16]; at 50.0 µM 86.8% | [16]; at 100.0 µM 95% | [5]; at 11.0 µM 93% | [5]; at 33.0 µM 97% | [5]; [18] 95% | [5]; at 50.0 µM 88% | [5]; at 100.0 µM 96% | [7]; [18] 89% | [7]; at 50.0 µM 83.2% | [8]; at 33.0 µM 82% | [8]; at 100.0 µM 93% | [9]; [17] 85% | [9]; [18] 96% | [9]; at 50.0 µM 87.2% | [10]; at 33.0 µM 79% | [10]; [18] 74% | [10]; at 100.0 µM 95% | [12]; at 33.0 µM 89% | [12]; at 100.0 µM 95% | [13]; at 1.2 µM 80% | [13]; at 3.7 µM 89% | [13]; at 11.0 µM 94% | [13]; at 33.0 µM 94% | [13]; at 100.0 µM 97% | [14]; [17] 81% | [14]; [18] 95% | [14]; at 50.0 µM 78.5% | [15]; at 1.2 µM 95% | [15]; at 3.7 µM 96% | [15]; at 11.0 µM 96% | [15]; at 33.0 µM 97% | [15]; at 100.0 µM 97%

Cc1cccc(C)c1NC(=O)C(C#N)C1=C(Cl)C(=O)c2ccccc2C1=O (stereo unspecified)
active: [1]; at 11.0 µM 93% | [1]; at 33.0 µM 95% | [1]; at 100.0 µM 94% | [2]; at 11.0 µM 94% | [2]; at 33.0 µM 98% | [2]; at 100.0 µM 97% | [3]; at 11.0 µM 98% | [3]; at 33.0 µM 98% | [3]; at 100.0 µM 96% | [16]; [17] 95% | [16]; at 11.0 µM 97% | [16]; at 33.0 µM 97% | [16]; [18] 96% | [16]; at 50.0 µM 91.2% | [16]; at 100.0 µM 96% | [5]; [17] 99% | [5]; at 11.0 µM 98% | [5]; at 33.0 µM 98% | [5]; [18] 99% | [5]; at 50.0 µM 93.1% | [5]; at 100.0 µM 98% | [6]; at 3.7 µM 88% | [6]; at 11.0 µM 98% | [6]; at 33.0 µM 98% | [6]; at 100.0 µM 97% | [7]; [17] 99% | [7]; [18] 99% | [7]; at 50.0 µM 93.7% | [8]; at 11.0 µM 77% | [8]; at 33.0 µM 97% | [8]; at 100.0 µM 96% | [9]; [18] 98% | [9]; at 50.0 µM 92.8% | [10]; at 3.7 µM 70% | [10]; [17] 99% | [10]; at 11.0 µM 97% | [10]; at 33.0 µM 97% | [10]; [18] 98% | [10]; at 50.0 µM 92.2% | [10]; at 100.0 µM 95% | [11]; at 11.0 µM 98% | [11]; at 33.0 µM 98% | [11]; at 100.0 µM 98% | [12]; at 3.7 µM 78% | [12]; at 11.0 µM 98% | [12]; at 33.0 µM 98% | [12]; at 100.0 µM 98% | [13]; at 11.0 µM 97% | [13]; at 33.0 µM 98% | [13]; at 100.0 µM 97% | [14]; [17] 98% | [14]; [18] 98% | [14]; at 50.0 µM 91.7% | [15]; at 11.0 µM 92% | [15]; at 33.0 µM 97% | [15]; at 100.0 µM 96%
inactive: [1]; at 1.2 µM -43% | [1]; at 3.7 µM 46% | [2]; at 1.2 µM -24% | [2]; at 3.7 µM 24% | [3]; at 1.2 µM 14% | [3]; at 3.7 µM 67% | [16]; at 1.2 µM -11% | [16]; at 3.7 µM 23% | [5]; at 1.2 µM -7% | [5]; at 3.7 µM 62% | [6]; at 1.2 µM -2% | [8]; at 1.2 µM 3% | [8]; at 3.7 µM 16% | [9]; [17] 65% | [10]; at 1.2 µM 6% | [11]; at 1.2 µM -22% | [11]; at 3.7 µM 35% | [12]; at 1.2 µM -4% | [13]; at 1.2 µM 8% | [13]; at 3.7 µM 45% | [15]; at 1.2 µM -32% | [15]; at 3.7 µM -1%
